Several values for one entry are separate records, joined by “and”; a condition that tells them apart may be missing. Equal values may be shown once. Inconclusive results are not listed. Activity calls are given as the source filed them.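 The calls were made as follows, unless noted: active = compounds killing one labelled cell type while sparing the other, by normalised counts and ratio limits, not self-fluorescent; inactive = the rest.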 Peptide text beside a SMILES is read from it.
How the values were obtained:
[1] = EMT-state selective cytotoxicity in co-culture – imaging, PC-3E GFP, TEM4-18 mCherry, primary screen (AID 1345086); details: PC-3E GFP / TEM4-18 mCherry co-culture, imaging cell counts, at 1 µM; for red/green cell ratio (normalised): actives lie on both sides, counts scaled to control wells, 1 = unselective;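 as to all read-outs here: cells exposed to compound for 72 h before imaging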;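 as to red/green cell ratio (normalised): normalised mesenchymal count divided by normalised epithelial count so high means epithelial killing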
[2] = viability loss in pontine glioma line – cell-based, SU-DIPG-XVII, MIPE5.0, CellTiter-Glo, qHTS, dose response (AID 1347060; cut-off not given, nearly all actives have AC50 up to about 26 µM;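 as to AC50: cells exposed to compound for 48 hours before viability readout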); details: CellTiter-Glo ATP luminescence
[3] = viability loss in pontine glioma line – cell-based, SU-DIPG-XIII, MIPE4.0, CellTiter-Glo, qHTS, dose response (AID 1347061; cut-off not given, nearly all actives have AC50 up to about 37 µM;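 also: cells exposed to compound for 48 hours before readout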); details: CellTiter-Glo ATP luminescence
[4] = viability loss in pontine glioma line – cell-based, JHH-DIPG-1, MIPE4.0, CellTiter-Glo, qHTS, dose response (AID 1347062; cut-off not given, nearly all actives have AC50 up to about 27 µM;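 as to AC50: cells exposed to compound for two days before readout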); details: JHH-DIPG-1 viability, CellTiter-Glo ATP luminescence
[5] = viability loss in pontine glioma line – cell-based, SU-DIPG-IV, MIPE4.0, CellTiter-Glo, qHTS, dose response (AID 1347063; cut-off not given, nearly all actives have AC50 up to about 30 µM;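 also: compound exposure lasted 48 hours before the viability readout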); details: CellTiter-Glo ATP luminescence
[6] = viability loss in pontine glioma line – cell-based, SU-DIPG-XIII, MIPE5.0, CellTiter-Glo, qHTS, dose response (AID 1347064; cut-off not given, nearly all actives have AC50 up to about 23 µM;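 as to AC50: cells exposed to compound for 48 hours before the viability read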); details: CellTiter-Glo ATP luminescence
[7] = measured here: epithelial PC-3E GFP cell survival
[8] = measured here: mesenchymal TEM4-18 mCherry cell survival

SMILES | red/green cell ratio (normalised) [1] | normalised cell number [1, 7] | normalised cell number [1, 8] | AC50 [2] | AC50 [3] | AC50 [4] | AC50 [5] | AC50 [6] | outcome [2] | outcome [3] | outcome [4] | outcome [5] | outcome [6]
CN(C)c1ccc2nc3ccc(=[N+](C)C)cc-3sc2c1 | 0.68 (inactive) | 0.15 | 0.1 | 5.9 µM (active) | 4.69 µM (active) | 2.96 µM (active) | 5.9 µM (active) | 2.63 µM (active) |  |  |  |  | 
COC(=O)[C@H](Cc1ccccc1)NC(=O)[C@@H](N)CC(=O)O (H-Asp-Phe-OMe) | 1.23 (inactive) | 1.01 | 1.24 |  |  |  |  |  | inactive | inactive | inactive | inactive | 
O=C(Nc1ccc([N+](=O)[O-])cc1Cl)c1cc(Cl)ccc1O | 0.66 (inactive) | 0.36 | 0.24 | 1.05 µM (active) | 0.935 µM (active) | 1.66 µM (active) | 1.66 µM (active) | 1.18 µM (active) |  |  |  |  | 
CN(C)c1ccc(C(=C2C=CC(=[N+](C)C)C=C2)c2ccc(N(C)C)cc2)cc1 | 3.62 (active) | 0.14 | 0.5 | 1.48 µM (active) | 2.96 µM (active) | 0.235 µM (active) | 0.148 µM (active) | 1.48 µM (active) |  |  |  |  | 
O=C(O)c1cn(-c2ccc(F)cc2)c2cc(N3CCNCC3)c(F)cc2c1=O | 0.95 (inactive) and 0.88 (inactive) | 1.1 and 0.99 | 1.04 and 0.87 |  |  |  |  |  | inactive | inactive | inactive | inactive | inactive
NCC1CCC(C(=O)O)CC1 (stereo unspecified) | 1.26 (inactive) | 1 | 1.27 |  |  |  |  |  | inactive | inactive | inactive | inactive | 
O=NN(CCCl)C(=O)NC1CCCCC1 | 1.11 (inactive) | 1.04 | 1.15 |  |  |  |  |  | inactive | inactive | inactive |  | inactive
CCCCCN(C)CCC(O)(P(=O)(O)O)P(=O)(O)O | 1.14 (inactive) | 0.86 | 0.98 |  |  |  |  |  | inactive | inactive | inactive | inactive | inactive

— PubChem BioAssay
